In ChEMBL document CHEMBL3433997, “St. Jude Leishmania screening dataset” (2016):

Experiments:
Format in all cases: functional
[1] = target: Solute carrier family 2, facilitated glucose transporter member 1 (Homo sapiens) (UniProt P11166); assay: ST_JUDE_LEISH: Cytotoxicity at 2uM final concentration against transgenic Leishmania Mexicana promastigotes LmGLUT1 that are glucose transport deficient and complemented with the human glucose transporter GLUT1. Activity is measured by DNA content using SYBR green in vitro
[2] = target: Hexose transporter 1 (Plasmodium falciparum) (UniProt O97467); assay: ST_JUDE_LEISH: Cytotoxicity at 2uM final concentration against transgenic Leishmania Mexicana promastigotes LmPfHT that are glucose transport deficient and complemented with the Plasmodium falciparum hexose transporter. Activity is measured by DNA content using SYBR green in vitro
[3] = target: Glucose transporter (Leishmania mexicana) (UniProt O61059); assay: ST_JUDE_LEISH: Cytotoxicity at 2uM final concentration against transgenic Leishmania Mexicana promastigotes LmGT2 that are glucose transport deficient and complemented with the L. Mexicana glucose transporter 2. Activity is measured by DNA content using SYBR green in vitro

Sequence of Solute carrier family 2, facilitated glucose transporter member 1 (Homo sapiens) (P11166 whole entry): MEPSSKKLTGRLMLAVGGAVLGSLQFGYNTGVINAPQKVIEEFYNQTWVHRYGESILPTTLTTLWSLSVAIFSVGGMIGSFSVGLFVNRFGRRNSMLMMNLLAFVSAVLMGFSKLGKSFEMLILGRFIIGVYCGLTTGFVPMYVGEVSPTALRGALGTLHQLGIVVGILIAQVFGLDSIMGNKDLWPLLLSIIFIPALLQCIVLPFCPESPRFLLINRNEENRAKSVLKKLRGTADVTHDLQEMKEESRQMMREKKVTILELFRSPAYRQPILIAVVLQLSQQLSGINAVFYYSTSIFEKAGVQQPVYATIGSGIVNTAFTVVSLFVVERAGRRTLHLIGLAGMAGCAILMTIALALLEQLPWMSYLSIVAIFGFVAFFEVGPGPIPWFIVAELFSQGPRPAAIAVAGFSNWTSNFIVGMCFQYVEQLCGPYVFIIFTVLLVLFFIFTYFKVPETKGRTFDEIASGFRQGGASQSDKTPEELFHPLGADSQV

Question: `COc1cc(F)c2ncc(Cl)c(CCN3CCC(NCc4ccc5c(c4)NC(=O)CS5)CC3)c2c1` was tested. Which inhibition [1] did it give?
Answer: 15.1%

Question: What about the inhibition [2] of the same compound?
Answer: 18.3%

Question: What about the inhibition [3] of the same compound?
Answer: 8.82%

Question: What does the source list for `COc1ccc2nccc([C@@H](O)CN3CCC(NCc4cc5ccc(Cl)cc5[nH]4)CC3)c2c1`?
Answer: inhibition [1]: 9.64%; inhibition [2]: 12.1%; inhibition [3]: 4.6%

Question: What does the source list for `CCN(CCCN1CCCCC1)c1cc(C)nc(Nc2cccc(C(F)(F)F)c2C)n1`?
Answer: inhibition [1]: -0.36%; inhibition [2]: 1.74%; inhibition [3]: 0.96%

Question: `Cc1cc(N2CCCN(C)CC2)nc(Nc2ccc(Br)cc2)n1` was tested. Which inhibition [1] did it give?
Answer: 5.39%

Question: What about the inhibition [2] of the same compound?
Answer: -1.23%

Question: What about the inhibition [3] of the same compound?
Answer: 1.6%

Question: Which inhibition [1] does the source give for `NC1CCN(c2nc(NCCCc3ccc(O)cc3)nc(NCc3ccccc3-c3ccc(C(F)(F)F)cc3)n2)CC1` here?
Answer: 1.49%

Question: And the inhibition [2]?
Answer: 2.87%

Question: What about the inhibition [3] of the same compound?
Answer: 3.83%

Question: For `COc1ccc2c(c1)Sc1ccccc1C(N1CCN(CCO)CC1)C2` (stereo unspecified), which inhibition [1] is on record?
Answer: 1.57%

Question: And the inhibition [2]?
Answer: 2.05%

Question: What about the inhibition [3] of the same compound?
Answer: 2.69%

Question: Which results are given for `N#Cc1cccc(/C=C/C(=O)NC2CCC(CCN3CCc4ccc(-c5cnccn5)cc4CC3)CC2)c1` (stereo unspecified)?
Answer: inhibition [1]: 7.94%; inhibition [2]: 7.48%; inhibition [3]: 7.56%

Question: For `Nc1c(Cl)cc(C(O)CNCCCCCOCCc2ccccc2)cc1C(F)(F)F` (stereo unspecified), which inhibition [1] is on record?
Answer: 8.73%

Question: And the inhibition [2]?
Answer: 4.17%

Question: And the inhibition [3]?
Answer: -2.01%

Question: `CC(C)C[C@@H](/C=N/N1CCOC1=O)NC(=O)[C@H](CC(C)C)NC(=O)c1ccc(OCCN2CCOCC2)cc1` was tested. Which inhibition [1] did it give?
Answer: 1.39%

Question: And the inhibition [2]?
Answer: 6.46%

Question: What about the inhibition [3] of the same compound?
Answer: 3.93%

Question: How did the inhibition [1] turn out when `C=C[C@H]1CN(CCCCCCC)CC[C@H]1CC(=O)Nc1cnnc2ccc(OC)cc12` was run?
Answer: 1.79%

Question: And the inhibition [2]?
Answer: 0.25%

Question: What about the inhibition [3] of the same compound?
Answer: 4.78%

Question: For `Nc1ccc(-c2ccc3ccnc(N)c3c2)cc1`, which inhibition [1] is on record?
Answer: 0.24%

Question: What about the inhibition [2] of the same compound?
Answer: -0.79%

Question: What about the inhibition [3] of the same compound?
Answer: 1.39%

Question: With `CCc1cc(COc2ccc(CNCCC(C)C)cc2I)c(OCc2ccccc2)c(COc2ccc(CNCCC(C)C)cc2I)c1` as the compound, how does the inhibition [1] read?
Answer: -0.25%

Question: What about the inhibition [2] of the same compound?
Answer: -3.29%

Question: What about the inhibition [3] of the same compound?
Answer: 3.76%

Question: How did the inhibition [1] turn out when `CCc1c(CCNCCCC(C)CCNCCc2ccc(OC)c(OC)c2CC)ccc(OC)c1OC` (stereo unspecified) was run?
Answer: 1.96%

Question: What about the inhibition [2] of the same compound?
Answer: 4.93%

Question: And the inhibition [3]?
Answer: 1.22%

Question: Which inhibition [1] does the source give for `COc1ccc2nccc([C@@H](O)CN3CCC(NCc4ccc5c(c4)NC(=O)C(C)S5)CC3)c2c1` (stereo partly specified) here?
Answer: 12.2%

Question: What about the inhibition [2] of the same compound?
Answer: 1.99%

Question: And the inhibition [3]?
Answer: 4.38%

Question: With `O=C(OCC1CCN(Cc2ccccc2)C1)c1ccc(Cl)cc1` (stereo unspecified) as the compound, how does the inhibition [1] read?
Answer: 0.47%

Question: And the inhibition [2]?
Answer: 1.6%

Question: And the inhibition [3]?
Answer: 2.14%

Question: Which results are given for `CCCN/C=N/c1cc(-c2csc(NC(=N)N)n2)cc([N+](=O)[O-])c1`?
Answer: inhibition [1]: -0.32%; inhibition [2]: -0.62%; inhibition [3]: -2.26%

Question: For `CN(C)c1ccc(CN2CCC(CNC(=O)c3cc(-c4ccccc4F)cs3)C2)cc1` (stereo unspecified), which inhibition [1] is on record?
Answer: 1.96%

Question: What about the inhibition [2] of the same compound?
Answer: 1.98%

Question: What about the inhibition [3] of the same compound?
Answer: 2.12%

Question: Which inhibition [1] does the source give for `CC(C)CNCc1ccc(-c2cccc(CN(CCCN3CCN(C)CC3)C(=O)/C=C/c3ccccc3)c2)cc1` here?
Answer: 5.83%

Question: And the inhibition [2]?
Answer: 5.21%

Question: And the inhibition [3]?
Answer: 5.27%

Question: For `CCOc1ccc(Br)cc1/C=C/C(=O)Nc1ccc2c(c1)CN(C)CCC2`, which inhibition [1] is on record?
Answer: 4.12%

Question: And the inhibition [2]?
Answer: 5.18%

Question: And the inhibition [3]?
Answer: 4.34%

Question: What does the source list for `OCC1CCN(Cc2ccc(-c3ccc(-c4nc5cc(C(F)(F)F)ccc5[nH]4)s3)cc2)CC1`?
Answer: inhibition [1]: 1.82%; inhibition [2]: 0.23%; inhibition [3]: 1.7%

Question: Which results are given for `O=C(Nc1cccc(CN2CCCN(CC3CCCCC3)CC2)c1)c1cc2ccccc2s1`?
Answer: inhibition [1]: 1.81%; inhibition [2]: 0.88%; inhibition [3]: -8.67%

Question: For `Cc1cc(N[C@@H](Cc2ccccc2)C(=O)NCc2cccc(F)c2)nc(NCCc2ccc(F)cc2)n1`, which inhibition [1] is on record?
Answer: 4.47%

Question: And the inhibition [2]?
Answer: 2.55%

Question: And the inhibition [3]?
Answer: 1.36%

Question: With `O=C(CCc1cccc(O)c1)NCC(NCCCNc1cc(=O)c2ccccc2[nH]1)c1cc(Br)cc(Br)c1` (stereo unspecified) as the compound, how does the inhibition [1] read?
Answer: 8.91%

Question: What about the inhibition [2] of the same compound?
Answer: 5.63%

Question: What about the inhibition [3] of the same compound?
Answer: 6.84%

Question: Which inhibition [1] does the source give for `Nc1nc(N)c2c(Oc3cccc(Cl)c3)cccc2n1` here?
Answer: 1.52%

Question: And the inhibition [2]?
Answer: 1.79%

Question: And the inhibition [3]?
Answer: -1.1%

Question: Which inhibition [1] does the source give for `CCn1c(-c2nonc2N)nc2c(-c3cccc(Cl)c3)ncc(OCCCNCCc3c[nH]cn3)c21` here?
Answer: 4.7%

Question: And the inhibition [2]?
Answer: 4.78%

Question: What about the inhibition [3] of the same compound?
Answer: 3.45%

Question: Which results are given for `Cc1cc(N[C@@H](Cc2ccccc2)C(=O)NCc2cccc(F)c2)nc(Nc2ccccc2)n1`?
Answer: inhibition [1]: 6.85%; inhibition [2]: 7.5%; inhibition [3]: 2.63%

Question: What does the source list for `O=C(/C=C/c1ccc(Cl)c(Cl)c1)NCCCCCN1CCCC(C(=O)Nc2cccc(Cl)c2)C1` (stereo unspecified)?
Answer: inhibition [1]: 3.89%; inhibition [2]: 2.5%; inhibition [3]: 1.07%

Question: `CN1CCC(NC(=O)c2cc(Oc3ccc4c(c3)CCN4C(=O)Nc3cccc(C(F)(F)F)c3)ccn2)CC1` was tested. Which inhibition [1] did it give?
Answer: 3.67%

Question: And the inhibition [2]?
Answer: 6.55%

Question: What about the inhibition [3] of the same compound?
Answer: 1.74%

Question: Which inhibition [1] does the source give for `N#Cc1ccc(NC(=O)NC2CCN(CCCCCNC(=O)/C=C/c3ccc(Cl)c(Cl)c3)CC2)cc1` here?
Answer: 3.11%

Question: What about the inhibition [2] of the same compound?
Answer: 3.17%

Question: And the inhibition [3]?
Answer: 6.31%

Question: What does the source list for `Cc1c(S(=O)(=O)Nc2cccc(CCN3CCCCC3CCN3CCCC3)c2)sc2ccc(Cl)cc12` (stereo unspecified)?
Answer: inhibition [1]: -1.39%; inhibition [2]: 2.14%; inhibition [3]: -0.62%

Question: How did the inhibition [1] turn out when `CN(CCCc1c[nH]c2ccccc12)CC1CCN(C(=O)/C=C/c2ccc(Cl)c(Cl)c2)CC1` was run?
Answer: -3.42%

Question: What about the inhibition [2] of the same compound?
Answer: -1.25%

Question: And the inhibition [3]?
Answer: -1.38%

Question: What does the source list for `CS(=O)(=O)c1ccc(CNCc2cccc(-c3ccc(-c4nc5cc(C(F)(F)F)ccc5[nH]4)cc3)c2)cc1`?
Answer: inhibition [1]: 5.51%; inhibition [2]: 5.08%; inhibition [3]: 3.3%
